# Reference: PubChem BioAssay AID1745849 (National Center for Advancing Translational Sciences (NCATS), 2022)
# Screen size: about 2,100 compounds; about 320 (15%) were called active. Another 52% or so got no clear call; they are omitted. Calls come from the whole dose curve; as a rule, active = well fitted cell-killing curve with a large enough effect; inconclusive = small, poorly fitted or top-dose-only effect, or effect the other way; inactive = flat fitted curve, though single readings scatter. The list shows a part of the results. Entries that show only a call come without a potency.
# Test: Viability Counterscreen for CMV-Luciferase Assay of Inhibitors of ATXN expression; note: nearly all actives have a fitted effect of over 55% in size
# Settings: HEK-293 CMV-luciferase cells viability, protease fluorescence, 24 h
# From the text: PI: Daniel Scoles Ph.D. University of Utah School of Medicine, Salt Lake City, Utah MLPCN Grant: NS073009 Spinocerebellar ataxia type 2 (SCA2) is a multisystem neurodegenerative disease caused by a dominantly acting mutation leading to expansion of a polyQ domain in the ataxin-2 protein (ATXN2). SCA2 patients develop progressive ataxia and later lose function in other neuronal systems. Prominent parkinsonian signs develop in some patients. Like many neurodegenerative disorders, no symptomatic or disease-modifying treatments are known. The primary objective of the proposed research is to identify compounds inhibiting ATXN2 expression and to test them for efficacy in SCA2 mouse models. We have developed a cell-based assay paired with an in vivo mouse model using identical luciferase expression constructs. This approach takes advantage of an ATXN2-luciferase transgene, with the luciferase gene flanked by the upstream and downstream portions of the ATXN2 gene. Here we describe a 5-7 dose quantitative high thoroughput screen (qHTS) for compounds lowering ATXN2 expression. We screened the NIH Molecular Libraries Small Molecule Repository (MLSMR) and NCGC's mechanistically annotated (MIPE) and drug repurposing (NPC) collections of compounds for lowering expression of an ATXN2-luciferase reporter in HEK-293 cells. The assay is a multiplexed cell viability assay to ensure target reduction in the absence of cytotoxicity. Secondary qHTS assays included a CMV-luciferase reporter expressed in HEK-293 cells as well as a biochemical assay using recombinant luciferase to detect inhibitors of the reporter enzyme. Compounds that inhibit ATXN2 expression but is not cytotoxic were selected for confirmatory and secondary screens.
# PROTOCOL TABLE (as described by Inglese J, Shamu CE and Guy RK. 2007) SEQUENCE No. (e.g., 1, 2, 3, etc.); […] (e.g., Cells, Incubation, Reagent, etc.); VALUE; DESCRIPTION. 1; Cells; 4 uL; white, solid bottom, 1536-well Greiner assay plate. 2; Incubation; 2 hr; 37 degree C in 5% humidified CO2. 3; Compounds; 23 nL; Kalypsis pintool (Wako USA) equipped with a 1536-well pin head. 4; Incubation; 24 hr; 37 degree C in 5% humidfified CO2. 5; Reagent; 1 uL; Gly-Phe-7-Amino-4-trifluoromethylcoumarin. 6; Incubation; 30 min; 37 degree C in 5% humidfified CO2. 7; Detection; Fluorescence; Viewlux plate reader (PerkinElmer). 8; Reagent; 3 uL; SteadyGlo luciferase solution (Promega). 9; Incubation; 5 min; room temperature. 10; Detection; Luminescence; ViewLux plate reader (PerkinElmer). NOTES (numbers refer to Sequence numbers above) 1. HEK-293 cells expressing CMV-luciferase reporter (designated as SC cells) were suspended in phenol-red free DMEM and dispensed in assay plates using a Multidrop Combi dispenser (Thermo Fisher Scientific). 2. Assay plates were incubated. Evaporation was prevented by covering assay plates with metal lids containing holes to allow gas diffusion. 3. Compounds were added in a dose response manner with the final concentrations of 57, 11.4, 2.28, 0.46, 0.091, 0.018, 0.0037 uM. Vehicle-only plates, with DMSO being pin-transferred to columns 5-48, were inserted uniformly at the beginning and the end of each library to monitor and record any shifts in assay performance. 5. 125 uM Gly-Phe-7-Amino-4-trifluoromethylcoumarin (MP Biomedicals) working concentration was used at a final concentration of 25 uM. 7. To assess cell viability; the assay plates were read using the ViewLux high-throughput CCD imager (PerkinElmer), wherein single end-point fluorescence measurement was acquired (excitation 405/10; emission 540/25 nm). 8. Detection reagent SteadyGlo Luciferase (Promega) was added to the assay plate. 10. Luminescence is then measured on the ViewLux imager equipped with a clear emission filter using a 2 sec exposure. […]
# Potency is the fitted concentration of half-maximal effect.
row,Structure (SMILES),Potency
1,Cn1c(SCC(=O)N/N=C/c2ccc([N+](=O)[O-])s2)nnc1-c1ccccc1,20 µM (active)
2,Cc1ccc(NC(=O)CCC(=O)c2cc(C)sc2C)nc1,inactive
3,COc1ccc(NC(=O)c2oc3ccc(S(=O)(=O)N4CCC5(CC4)OCCO5)cc3c2C)cc1,inactive
4,Clc1ccc(SCc2cc(N3CCOCC3)nc(-c3ccccn3)n2)cc1,17.8 µM (active)
5,O=S(=O)(c1ccc(F)cc1)c1snnc1-c1ccccc1,10 µM (active)
6,Cn1nccc1C(=O)N1CCCC(C(=O)c2cccc3ccccc23)C1 (stereo not drawn),inactive
7,Cc1ccnc(NC(=O)CCCc2c[nH]c3ccccc23)c1,inactive
8,CCCc1cc(=O)[nH]c(-n2[nH]c3c(c2=O)CCCC3)n1,22.4 µM (active)
9,Cc1c(N=C2C=CC(=O)c3ccccc32)c(=O)n(-c2ccccc2)n1C,28.2 µM (active)
10,CN(c1ccccc1)c1ccc(/C=N/NC(=O)CC#N)cc1,inactive
11,COC(=O)c1cc(Cl)ccc1NCC(N)c1ccccc1 (stereo not drawn),inactive
12,CC(C)=C1SC(N2CCN(c3ccc(C)c(Cl)c3)CC2)=NC1=O,inactive
13,CCn1c(CCC(=O)Nc2nc3c(s2)CCCC3)nc2cc(S(=O)(=O)N(C)C)ccc21,inactive
14,Cc1cc(C)cc(OCC(=O)NNC(=S)NC(=O)C2CC2)c1,inactive
15,Cc1ccc2c(CC(=O)NNC(=O)c3ccccc3O)coc2c1,inactive
16,Cc1c(N/N=C(\C#N)C(=O)c2ccc(Cl)cc2)c(=O)n(-c2ccccc2)n1C,2.51 µM (active)
17,Cc1cc(C)c(C(O)c2ncc(-c3cccc4ccccc34)[nH]2)c(C)c1 (stereo not drawn),inactive
18,COc1ccc(/C=C2\SC(=S)N(CCCC(=O)NNC(=O)c3ccccc3O)C2=O)cc1,20 µM (active)
19,OC(c1ccccc1)(c1nc(-c2cc3ccccc3o2)cs1)C(F)(F)F (stereo not drawn),inactive
20,COc1ccc(N2C3=C(CC4=C2CC(C)(C)CC4=O)C(=O)CC(C)(C)C3)cc1,inactive
21,N#Cc1cc2cc3c(cc2nc1SCC(=O)N1CCOCC1)OCCO3,inactive

row,Structure (SMILES),Potency
1,CCOc1ccc(-c2c[n+]3c(n2-c2ccccc2)CCCCC3)cc1,inactive
2,O=C(NC(Nc1ncc(S(=O)(=O)c2ccc([N+](=O)[O-])cc2)s1)(C(F)(F)F)C(F)(F)F)c1ccc(Cl)cc1,10 µM (active)
3,CC(Nc1ccccc1CO)C(=O)Nc1cccc(Cl)c1Cl (stereo not drawn),inactive
4,O=C(CCCOc1ccc(Cl)cc1Cl)N/N=C/c1ccccc1O,3.98 µM (active)
5,Cc1ccc(C(=O)COC(=O)c2ccc3c(c2)C(=O)N(c2cccc4ncccc24)C3=O)cc1,22.4 µM (active)
6,Cc1nn(-c2ccccn2)c2c1C(=O)CC(C)(C)C2N=[N+]=[N-] (stereo not drawn),inactive
7,Cc1cc(N2CCN(c3nc(-c4ccccc4)cs3)CC2)c2ccccc2n1,inactive
8,Cc1ccc(NC(=O)CSc2ccc(Br)cc2)cc1S(=O)(=O)N1CCOCC1,inactive
9,O=C1CN(C(=O)c2c(F)cccc2F)C(c2ccc(F)cc2)c2cc(Br)ccc2N1 (stereo not drawn),inactive
10,O=S(=O)(c1ccc2nc(COc3ccc(Cl)cc3Cl)[nH]c2c1)N1CCOCC1,inactive
11,Cn1ncc2c(Nc3cccc(Cl)c3)nc(Nc3cccc(Cl)c3)nc21,inactive
12,COc1ccc(CNCCC(c2ccc(OC(C)C)cc2)c2ccccc2OC)cc1 (stereo not drawn),inactive
13,COc1cc(NS(=O)(=O)c2ccc(N/C=C(\C#N)c3nc4cc(Cl)ccc4o3)cc2)nc(OC)n1,14.1 µM (active)
14,O=C(COC(=O)c1cc([N+](=O)[O-])ccc1N1CCOCC1)Nc1ccc(Cl)cn1,14.1 µM (active)
15,CN(CC(=O)Nc1ccc(Cl)c(C(F)(F)F)c1)C(=O)c1cccnc1Sc1ccccc1,inactive
16,COc1cc(OC)c(C(=O)C=Cc2ccc(OC)c(OC)c2)c(OC)c1,20 µM (active)
17,COc1ccccc1C(=O)Nc1nc(-c2ccc(S(=O)(=O)N3CCOCC3)cc2)cs1,inactive
18,CC(=O)c1cccc(NC(=O)c2cccc3c(-c4cccc(C(N)=O)c4)coc23)c1,11.2 µM (active)
19,COc1cc(CNCc2ccncc2)cc(Br)c1OCc1ccccc1F,inactive
20,CC(=O)c1sc(NC(=O)c2cc(-c3ccccc3)nn2-c2ccccc2)nc1C,inactive
21,CC1Sc2ccc(S(=O)(=O)CCC(=O)N3CCN(c4cccc(Cl)c4)CC3)cc2NC1=O (stereo not drawn),inactive

row,Structure (SMILES),Potency
1,O=c1c(Cc2ccccc2)c(O)nc2n1CCS2,inactive
2,COc1cccc(-c2nn(C)c3sc(C(=O)NCCCN(C)Cc4ccccc4)cc23)c1,inactive
3,O=C(N/N=C/c1cc(Br)ccc1OC(=O)c1ccc(Br)cc1)c1ccncc1,inactive
4,C(=N\NC(=Nc1ccccc1)c1ccccn1)/c1ccccn1,inactive
5,O=C(CP(=O)(c1ccccc1)c1ccccc1)N/N=C/c1cc(Br)cc(Br)c1O,inactive
6,CC(C)N(Cc1ccccc1)C(=O)/C=C/c1ccccc1[N+](=O)[O-],inactive
7,Cc1cccn2c(Nc3ccccc3)c(-c3ccccn3)nc12,inactive
8,O=c1[nH]c(CN2CCN(c3ncccn3)CC2)nc2c(Br)cc(Br)cc12,inactive
9,CCOc1ccc(S(=O)(=O)NCCC(=O)N2CC=C(c3ccccc3)CC2)cc1,inactive
10,CC1(C(=O)NCc2cccc(C(F)(F)F)c2)CCN1Cc1ccc(-c2ccccc2)o1 (stereo not drawn),inactive
11,COc1ccc(CNC(=O)c2ccc(-c3cccnc3)c3ccoc23)cc1OC,inactive
12,O=C(/C=C\c1ccccc1)NCC(=O)N/N=C/c1ccc(O)cc1O,10 µM (active)
13,CCOC(=O)C1CCN(c2ncnc3c2cnn3-c2ccc(Cl)cc2)CC1,inactive
14,Cc1ccc(C(=O)N(CCCN(C)C)c2nc3ccc(Cl)cc3s2)cc1C,22.4 µM (active)
15,COc1cccc(NC(=O)CSc2nc3ncc(Br)cc3[nH]2)c1,inactive
16,CCCCC(=O)N(C)c1c(CC)nc2c(OCc3ccc(Cl)cc3Cl)cccn12,inactive
17,O=C(NC1CCN(Cc2ccccc2)CC1)c1cccc(S(=O)(=O)Nc2ccc(SC(F)F)cc2)c1,inactive
18,Cc1ccc(Nc2c(-c3ccccn3)nc3cc(C)ccn23)cc1,3.55 µM (active)
19,CCCCC1C(=O)CC[C@H]2[C@@H]1CC(=O)[C@@H]2C/C=C\CCCC(=O)O (stereo partly drawn),inactive
20,COc1ccccc1-n1c(-c2ccccc2)c[n+]2c1CCc1ccccc1-2,10 µM (active)
21,CC(C)Nc1nc(NC(C)C)nc(N(C#N)CCOc2ccc(Cl)cc2Cl)n1,inactive
